# About 2,700 (4%) of roughly 68,000 compounds showed an effect of 50% or more. The sample holds strong results, similar compounds and a random draw of the others, so the mix is not that of the screen.
# Tested on: Plasmodium berghei
# Experiment: Screen against P. berghei liver stage (PbLuc), transformed with Luciferase, at 2uM
# Assay type: functional, HepG2
# Conditions: tested at 2 uM
row,Compound,INHIBITION [%]
1,Nc1nnc(C2CC(=O)N(c3ccccc3)C2)s1 (stereo not given),74.36
2,CCOc1cc(C(=O)N2CCCC(c3noc(C)n3)C2)ccn1 (stereo not given),-29.94
3,COc1ccc2cc(C(=O)N3CCCC(n4ccnc4C)C3)[nH]c2c1 (stereo not given),-47.33
4,CN(Cc1ccccc1O)C(=O)NC1CCCN(c2ncccn2)C1 (stereo not given),-12.48
5,O=C1COC2(COCCN(c3cnccn3)C2)CN1c1cccc(F)c1 (stereo not given),50.81
6,CC(C)NC(=O)C1CN(C(=O)N2CCCC2)CC12CCOCC2 (stereo not given),17.51
7,Cc1csc(N2CCN(C(=O)CCc3nccs3)CC2)n1,-18.67
8,CCNc1cc2c(nn1)CCN(C(=O)c1cccc3c1OCO3)C2,1.63
9,CC(C)c1nc(C2CCCN(C(=O)CCCn3cncn3)C2)no1 (stereo not given),-45.72
10,CS(=O)(=O)NCC(Cc1cccc(F)c1)N1CCNC1=O (stereo not given),22.27
11,c1ccc(CN2CCC(Cc3noc(C4CC4)n3)CC2)cc1,17.33
12,c1ncc(Nc2nccc(C3CCCCN3CC3CCCCC3)n2)cn1 (stereo not given),-8.23
13,CCN1CC2(CCC1=O)CCN(Cc1cccc(OC(F)F)c1)CC2,-1.38
14,COCCNC(=O)[C@H]1CC[C@@H]2[C@@H](CCN2c2ncc(F)cn2)O1,31.65
15,CCc1nc(C2CCCN2C(=O)CCCn2cncn2)no1 (stereo not given),37.31
16,O=C(COc1ccc(Cl)cc1)NCc1nncn1C1CC1,24.36
17,COCC(=O)N(CCC(=O)OC)CC1CCCO1 (stereo not given),10.4
18,CC(C)c1nc(C2CCCN(C(=O)CCn3cncn3)C2)no1 (stereo not given),64.16
19,CNS(=O)(=O)c1ccc(C(=O)NCc2ccnc(OC)c2)cc1,27.44
20,CC(=O)c1c(C)nn(S(=O)(=O)c2ccc(Cl)cc2)c1C,11.8
21,Cc1nc(Nc2nccs2)cc(C2CCCN2)n1 (stereo not given),-26.8
22,CNC(=O)[C@@H]1C[C@H](N)CN1S(=O)(=O)c1cc(C)c(Cl)cc1C,25.45
23,CC(CO)NC(=O)Nc1ccc(CC#N)cc1 (stereo not given),20.32
24,Cc1ccc(CN2CCS(=O)(=O)C(C)(C)C2)cc1C,-38.39
25,O=C(NCc1cc[nH]n1)NCC(O)c1ccc(F)c(F)c1 (stereo not given),-87.87
26,Cc1ccc(CN2CCC3(CC(C(=O)NC4CCC4)=NO3)C2)o1 (stereo not given),-27.21
27,O=C(C1CCC1)N1CCCC1c1nnc2n1CCCCC2 (stereo not given),41.56

row,Compound,INHIBITION [%]
1,COc1ccc2cc(C(=O)N3CCCCC3Cn3cccn3)[nH]c2c1 (stereo not given),-28.85
2,O=C(NCCOc1ccc(Cl)cn1)Nc1cccnc1,-1.56
3,CC(SCC(=O)N(C)CC(=O)NC1CC1)c1ccccc1F (stereo not given),-16.7
4,C1CC(c2nnc(CN3CCCC3c3noc(C4CC4)n3)o2)C1 (stereo not given),21.43
5,CCO[C@@H]1C[C@H]2CN(S(=O)(=O)c3cccs3)CCN2C1,-49.68
6,CCSC(C)C(=O)N1CCC(c2nn(C)c(=O)n2-c2ccccc2)CC1 (stereo not given),-45.11
7,CN(C)c1nccc(C2CN(c3ccccc3)CCO2)n1 (stereo not given),-39.97
8,Fc1ccc(OCCNC2CCN(Cc3ccncc3)CC2)c(F)c1,4.19
9,CN1CCN(S(=O)(=O)C2CC2)Cc2cccnc21,-5.9
10,O=C(NCc1ccccn1)C1CN(c2nc3ccccc3s2)CCN1 (stereo not given),56.21
11,COCc1ncc(-c2nccn2CCN(C)C)cn1,-24.39
12,Cc1cn[nH]c1C1CCCCN1C(=O)CCc1c(C)n[nH]c1C (stereo not given),5.34
13,Cc1cccc(N(CC(=O)c2ccccc2)C2=NCCCCC2)c1,-17.7
14,COCc1cnc2n1CCN(C(=O)C1=CCCC1)C2C (stereo not given),53.46
15,CSCCCN1CCCC1c1noc(C)n1 (stereo not given),-8.84
16,Cc1cc(C(=O)Nc2n[nH]c(C3CC3)n2)c2c(C)noc2n1,-54.55
17,C=Cc1ccc(C(=O)N2CCCC(Nc3ccccc3)C2)cc1 (stereo not given),43.86
18,O=C(O)C(c1ccc2c(c1)OCO2)N1CCCC1 (stereo not given),4.53
19,CCn1nc(C)c2nc(C)nc(NCCc3ccc(C)cc3)c21,9.79
20,CN(C)CCn1c2c(ccc1=O)CCN(Cc1cnn(C)c1)CC2,19.16
21,Cc1cn(CC(=O)Nc2cc(C(C)(C)C)nn2C)cn1,53.66
22,CCCNc1cc(-c2c[nH]nc2C2CCN(C(=O)C3CCC3)C2)ccn1 (stereo not given),87.38
23,CN1CCOC(CNCc2csc(C3CCCC3)n2)C1 (stereo not given),60.71
24,O=C(c1cnccn1)N1CCCC(Cc2cncc3ccccc23)C1 (stereo not given),99.92
25,O=C(O)c1cnc2c(cnn2C2CCCC2)c1,-9.71
26,CCS(=O)(=O)Nc1cnn(Cc2cccc(C)c2)c1,52.95
27,Cc1nc(CN2CCc3ncnc(-c4ccsc4)c3CC2)cs1,8.62

row,Compound,INHIBITION [%]
1,CCCC(=O)N1CCC(c2nn(C)c(=O)n2-c2ccccc2)CC1,60.64
2,CN1CCN(Cc2cnc(S(=O)(=O)CC3CC3)n2CC2CCCO2)CC1 (stereo not given),1.8
3,O=C(C1CCOCC1)N1CCC2(CC1)CN(c1ccsc1)C(=O)CO2,-17.15
4,COC(=O)C(NC(=O)Nc1ccc(C(C)=O)cc1)C(C)C (stereo not given),-7.05
5,CC(C)(Oc1ccc(F)cc1)C(=O)NCc1ccco1,58.14
6,CCC(NC(=O)C1CCN(S(C)(=O)=O)CC1)c1ccc(C)cc1C (stereo not given),20.49
7,COCCC(=O)N1CCCC(CCC(=O)Nc2ccc(Cl)cc2)C1 (stereo not given),-0.62
8,O=C(CN1CCC(c2cccc(F)c2)C1)NCc1ccco1 (stereo not given),51.21
9,CCOCc1cnc2n1CCN(C(=O)C1=CCCC1)C2C (stereo not given),21.92
10,CC(O)CNc1ccc(C#N)cc1C(F)(F)F (stereo not given),25.48
11,CC(NC(=O)NCCCN(C)C)c1ccc2c(c1)CCC(=O)N2 (stereo not given),2.08
12,COC(=O)c1cccc(C(=O)N2CCN(C(=O)N(C)C)CC2(C)C)c1,7.42
13,COc1cccc(N2CCN(CC[C@H](O)c3ccccc3)CC2=O)c1,61.75
14,Fc1ccc(CCC2CCCN(Cc3c[nH]cn3)C2)c(F)c1 (stereo not given),-20.35
15,Cc1ccc(CN2CCN(C(=O)c3ccc(Br)o3)CC2)cc1,45.77
16,COc1c[nH]c(C(=O)N2CCN(c3cccc(Cl)c3)CC2)cc1=O,22.88
17,O=C([C@H]1C[C@@H]2[C@@H](C1)OCCN2CC1CC1)N1CCCC1,-1.29
18,COc1cccc(CC(=O)NC2CCCc3cn[nH]c32)c1 (stereo not given),-1.29
19,Cc1ocnc1C(=O)N1CCCC1c1ccc(C(=O)N2CCSCC2)s1 (stereo not given),9.31
20,c1cc(-c2nnn3c2COC(CNCc2nccs2)C3)ccn1 (stereo not given),16.87
21,CCc1nc(C2CCCN2C(=O)CCc2c(C)noc2Cl)no1 (stereo not given),51.94
22,CCCS(=O)(=O)NCC(O)c1c(Cl)cccc1Cl (stereo not given),-35.21
23,CCC(C)(C)n1nnnc1C(c1cccs1)N1CCc2ccccc2C1 (stereo not given),36.24
24,O=c1n(Cc2ncccn2)nc(C2CCNCC2)n1-c1ccccc1,-0.59
25,O=C1CN(Cc2ccc3ccccc3n2)CCN1C1CCCC1,-34.37
26,CC1c2ncc(Cn3cccn3)n2CCN1Cc1ccc(F)cc1 (stereo not given),17.24
27,CNc1cccc(C2CCN(C(C)=O)CC2)n1,28.4

row,Compound,INHIBITION [%]
1,Fc1ccc(OCCNC2CCN(Cc3ccccn3)CC2)c(F)c1,-31.26
2,CCN(CC)CCNC(=O)C(C)OCC(F)(F)F (stereo not given),-55.73
3,CC(C)NC(=O)N1CCCC(c2nnc(CN3CCOCC3)n2C)C1 (stereo not given),10.02
4,COc1ccc(CN(C)C(=O)NC(C)c2nncn2C)cc1F (stereo not given),-6.61
5,COCC(=O)N1CCN(C(C)C(=O)NC(C)C)CC1 (stereo not given),61.91
6,CCOC(=O)CSc1ccc(-c2nc(CC)no2)cn1,46.51
7,O=C1NCCCCC1NCc1csc(-c2ccc(F)cc2)n1 (stereo not given),13.91
8,CC(C)NCC1(COc2ccccc2)C[C@@H](O)[C@@H](O)C1 (stereo not given in full),71.58
9,COCCN1CCC2(CC1)CN(CCn1cccn1)C(=O)CO2,20.2
10,CC(=O)NC(C)C1=CCCN(Cc2ccc(C(=O)O)cc2)C1 (stereo not given),43.44
11,CS(=O)(=O)CCN1CCCC1c1noc(C2CC2)n1 (stereo not given),21.83
12,CC(C)c1nc(C2CCCN2c2cnc3cc(F)c(F)cc3n2)no1 (stereo not given),55.43
13,CC1CCN(C(=O)c2cc(NC(=O)c3ccccc3)n(C)n2)CC1,-57.06
14,CN(C)CCCNC(=O)c1cc(-c2ccc3c(c2)CCO3)n[nH]1,-4.01
15,NCC1(c2cccc(C(F)(F)F)c2)CCCC1,23.45
16,O=c1c2cn[nH]c2nc(SCCN2CCCC2)n1-c1ccccc1,-15.12
17,C[C@@H]1CN(S(=O)(=O)N2CCCCCC2)C[C@@]1(O)C1CCC1,6.68
18,CC(=O)c1cc(C(=O)NC2(c3ccc(Br)cc3)CC2)n(C)c1,63.4
19,CCn1ccnc1CN1CCN(Cc2cccc(C#N)c2)CC1,-49.45
20,O=c1ccc2c(n1CC1CC1)CCC(NCc1cccs1)C2 (stereo not given),-26.76
21,CC(C)C(C(=O)N1CCC(Nc2cccnn2)CC1)n1cncn1 (stereo not given),-12.48
22,O=C(NCCO)c1cc(-c2ccc3c(c2)CCO3)n[nH]1,51.31
23,O=C1OCCN1Cc1ncnn1Cc1c(F)cccc1Cl,59.94
24,COCCCn1ccnc1-c1cnc(OC)nc1,-26.85
